Experimental data: PubChem BioAssay AID1159580 (chemical genetic matrix, 2015)
Screen size: about 5,500 compounds; about 2,000 (36%) were called active. Inconclusive results (about 18%) are left out. No stated cut-off is given here; in the data, active means normalized growth mostly below about 0.91 (no sharp cut-off); inconclusive means no clear call, values can overlap the other calls; inactive means mostly above about 0.92. This is one part of the list.

Experiment: chemical genetic growth profiling, strain panel (AID 1159580);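 further: tested at 20 µM; growth read once vehicle control cultures reached saturation at 30 °C; 1 = growth at the plate median or of vehicle wells; lower values mean less growth of the strain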
Conditions: growth OD

Measured: normalized growth

CC1(C)O[C@@H]2CC3C4C[C@H](F)C5=CC(=O)CC[C@]5(C)C4[C@@H](O)C[C@]3(C)[C@]2(C(=O)CO)O1 (some centres not stated)
inactive: S. cerevisiae deletion strains, locus YJR075W, strain HOC1, active compounds read low 1.01 | S. cerevisiae deletion strains, locus YKL009W, strain mrt4, active compounds read low 0.999 | S. cerevisiae deletion strains, locus YKL068W, active compounds read low 1.02 | S. cerevisiae deletion strains, locus YKL085W, strain MDH1 (second series), active compounds read low 1 | S. cerevisiae deletion strains, locus YKL085W, strain MDH1, active compounds read low 1 | S. cerevisiae deletion strains, locus YKL160W, strain elf1, active compounds read low 0.988 | S. cerevisiae deletion strains, locus YKL190W, strain CNB1, active compounds read low 1.02 | S. cerevisiae deletion strains, locus YKR001C, strain vps1, active compounds read low 1.01 | S. cerevisiae deletion strains, locus YKR026C, strain gcn3, active compounds read low 1 | S. cerevisiae deletion strains, locus YKR091W, strain srl3, active compounds read low 0.997 | S. cerevisiae deletion strains, locus YLL001W, strain dnm1, active compounds read low 0.977 | S. cerevisiae deletion strains, locus YLL026W, active compounds read low 1.01 | S. cerevisiae deletion strains, locus YLL041C, strain sdh2, active compounds read low 1.01 | S. cerevisiae deletion strains, locus YLR027C, strain aat2, active compounds read low 1.02 | S. cerevisiae deletion strains, locus YLR039C, strain RIC1, active compounds read low 1.03 | S. cerevisiae deletion strains, locus YLR058C, strain SHM2, active compounds read low 1.02 | S. cerevisiae deletion strains, locus YLR102C, strain apc9, active compounds read low 1.01 | S. cerevisiae deletion strains, locus YLR113W, strain HOG1, active compounds read low 1.02 | S. cerevisiae deletion strains, locus YLR221C, strain rsa3, active compounds read low 0.999 | S. cerevisiae deletion strains, locus YLR258W, strain gsy2, active compounds read low 1.02 | S. cerevisiae deletion strains, locus YLR262C, strain YPT6 (second series), active compounds read low 0.988 | S. cerevisiae deletion strains, locus YLR262C, strain YPT6, active compounds read low 1.04 | S. cerevisiae deletion strains, locus YLR268W, strain sec22, active compounds read low 1.01 | S. cerevisiae deletion strains, locus YLR320W, strain mms22, active compounds read low 0.985 | S. cerevisiae deletion strains, locus YLR330W, strain CHS5, active compounds read low 1.01 | S. cerevisiae deletion strains, locus YLR342W, strain FKS1 (second series), active compounds read low 0.997 | S. cerevisiae deletion strains, locus YLR342W, strain FKS1, active compounds read low 1.01 | S. cerevisiae deletion strains, locus YLR357W, strain rsc2, active compounds read low 0.968 | S. cerevisiae deletion strains, locus YLR370C, strain arc18, active compounds read low 1 | S. cerevisiae deletion strains, locus YLR371W, strain rom2, active compounds read low 1 | S. cerevisiae deletion strains, locus YLR384C, strain iki3, active compounds read low 0.986 | S. cerevisiae deletion strains, locus YLR418C, strain cdc73, active compounds read low 1.01 | S. cerevisiae deletion strains, locus YML016C, strain PPZ1, active compounds read low 1.01 | S. cerevisiae deletion strains, locus YML032C, strain rad52, active compounds read low 0.996 | S. cerevisiae deletion strains, locus YML120C, strain ndi1, active compounds read low 1.01 | S. cerevisiae deletion strains, locus YML124C, strain tub3, active compounds read low 1.01 | S. cerevisiae deletion strains, locus YMR058W, strain fet3, active compounds read low 1.02 | S. cerevisiae deletion strains, locus YMR078C, strain ctf18, active compounds read low 1.01 | S. cerevisiae deletion strains, locus YMR125W, strain sto1, active compounds read low 1.02 | S. cerevisiae deletion strains, locus YMR129W, active compounds read low 1.02 | S. cerevisiae deletion strains, locus YMR205C, strain PFK2, active compounds read low 1.01 | S. cerevisiae deletion strains, locus YMR223W, strain ubp8, active compounds read low 0.993 | S. cerevisiae deletion strains, locus YMR231W, strain pep5, active compounds read low 1 | S. cerevisiae deletion strains, locus YMR263W, strain SAP30, active compounds read low 1.02 | S. cerevisiae deletion strains, locus YMR307W, strain GAS1, active compounds read low 1.01 | S. cerevisiae deletion strains, locus YNL067W, strain RPL9B, active compounds read low 1.01 | S. cerevisiae deletion strains, locus YNL071W, strain lat1, active compounds read low 1.01 | S. cerevisiae deletion strains, locus YNL128W, strain TEP1, active compounds read low 1.02 | S. cerevisiae deletion strains, locus YNL153C, strain GIM3, active compounds read low 1.01 | S. cerevisiae deletion strains, locus YNL183C, strain NPR1, active compounds read low 0.931 | S. cerevisiae deletion strains, locus YNL209W, strain ssb2, active compounds read low 0.999 | S. cerevisiae deletion strains, locus YNL233W, strain BNI4, active compounds read low 1.01 | S. cerevisiae deletion strains, locus YNL248C, strain rpa49, active compounds read low 0.987 | S. cerevisiae deletion strains, locus YNL250W, strain rad50, active compounds read low 1 | S. cerevisiae deletion strains, locus YNL271C, strain bni1, active compounds read low 1.01 | S. cerevisiae deletion strains, locus YNL298W, strain CLA4, active compounds read low 1 | S. cerevisiae deletion strains, locus YNL307C, strain MCK1, active compounds read low 1.01 | S. cerevisiae deletion strains, locus YNL322C, strain KRE1 (second series), active compounds read low 0.993 | S. cerevisiae deletion strains, locus YNL322C, strain KRE1, active compounds read low 1.02 | S. cerevisiae deletion strains, locus YNR049C, strain mso1, active compounds read low 1 | S. cerevisiae deletion strains, locus YNR052C, strain pop2, active compounds read low 0.999 | S. cerevisiae deletion strains, locus YOL006C, strain TOP1, active compounds read low 1.04 | S. cerevisiae deletion strains, locus YOL012C, strain htz1 0.952 | S. cerevisiae deletion strains, locus YOL147C, strain pex11, active compounds read low 1.01 | S. cerevisiae deletion strains, locus YOR001W, strain rrp6, active compounds read low 1 | S. cerevisiae deletion strains, locus YOR061W, strain CKA2, active compounds read low 1.01 | S. cerevisiae deletion strains, locus YOR069W, strain VPS5, active compounds read low 1.01 | S. cerevisiae deletion strains, locus YOR070C, strain gyp1, active compounds read low 1.01 | S. cerevisiae deletion strains, locus YOR080W, strain dia2, active compounds read low 1.02 | S. cerevisiae deletion strains, locus YOR083W, strain WHI5, active compounds read low 0.946 | S. cerevisiae deletion strains, locus YOR106W, strain vam3, active compounds read low 1.01 | S. cerevisiae deletion strains, locus YOR136W, strain idh2, active compounds read low 0.994 | S. cerevisiae deletion strains, locus YOR144C, strain elg1, active compounds read low 1 | S. cerevisiae deletion strains, locus YOR184W, strain ser1, active compounds read low 1 | S. cerevisiae deletion strains, locus YOR231W, strain MKK1, active compounds read low 1.03 | S. cerevisiae deletion strains, locus YOR265W, strain rbl2, active compounds read low 1.01 | S. cerevisiae deletion strains, locus YOR270C, strain vph1, active compounds read low 1.03 | S. cerevisiae deletion strains, locus YOR290C, strain snf2, active compounds read low 1.01 | S. cerevisiae deletion strains, locus YOR316C, strain cot1, active compounds read low 1.01 | S. cerevisiae deletion strains, locus YPL051W, strain arl3, active compounds read low 1.01 | S. cerevisiae deletion strains, locus YPL055C, strain LGE1, active compounds read low 1.04 | S. cerevisiae deletion strains, locus YPL078C, strain atp4, active compounds read low 1.01 | S. cerevisiae deletion strains, locus YPL106C, strain sse1, active compounds read low 0.973 | S. cerevisiae deletion strains, locus YPL240C, strain hsp82, active compounds read low 1 | S. cerevisiae deletion strains, locus YPL241C, strain CIN2, active compounds read low 0.962 | S. cerevisiae deletion strains, locus YPL256C, strain CLN2, active compounds read low 1.03 | S. cerevisiae deletion strains, locus YPR119W, strain clb2, active compounds read low 1 | S. cerevisiae deletion strains, locus YPR141C, strain kar3, active compounds read low 1.01 | S. cerevisiae deletion strains, locus YPR163C, strain tif3, active compounds read low 1 | S. cerevisiae deletion strains, locus YPR167C, strain met16, active compounds read low 1 | S. cerevisiae deletion strains, strain wtn01, active compounds read low 1.01 | S. cerevisiae strains, strain wild type, active compounds read low 1.02
